The values that follow come from the supplement of paper PMC6522484.

In experiment [1] the test system is DLD1. In words: cell viability (CellTiter-Glo) relative to plate median (fraction of plate median); higher = more viable cells. The note with it: 5 µM; treatment time 24 h; reporter: 7TFP. In outline: (§1)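 Values are well luminescence normalised to the plate median, from either a firefly luciferase or a CellTiterGlo readout on parallel plates. The cells, colorectal cancer lines stably transduced with lentiviral 7TFP or TCF4/Wnt firefly luciferase reporters, were treated with library compounds at a final 5 µM for 24 h. The mean of two independent replicates is listed.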
For orientation: In ATP-based viability assays light output follows the ATP content of the culture.

For a further experiment, the system named is HCT116. Described as above. The conditions noted are these: 5 µM; treatment time 24 h; reporter: TCF4/Wnt. In outline: as §1
The test system of experiment [2] is SW480. Described as above. The note with it: 5 µM; treatment time 24 h; reporter: 7TFP. In outline: as §1
Experiment [3] concerns DLD1. In words: TCF/Wnt firefly luciferase reporter signal relative to plate median (fraction of plate median); higher = higher Wnt reporter signal. The note with it: 5 µM; treatment time 24 h; reporter: 7TFP. In a few lines:
as §1
Background: In a reporter assay the amount or activity of a reporter protein is the signal.

Experiment [4] deals with SW480. The experiment is described as above. The conditions noted are these: 5 µM; treatment time 24 h; reporter: 7TFP. In a few lines: as §1

± gives the standard deviation of the averaged measurements.

As for `CC(C)[C@H](NC(=O)[C@H](Cc1ccc(O)cc1)NC(=O)[C@@H](NC(=O)C(F)(F)F)C(C)C)C(=O)O`, the cell viability in the experiment with DLD1 [1] worked out at 0.957 ± 0.028; in the experiment with HCT116, 0.94 ± 0.021; in the experiment with SW480 [2], 0.969 ± 0.025. For the same molecule, the “TCF/Wnt firefly luciferase reporter signal” value in the experiment on DLD1 [3] worked out at 0.842 ± 0.12; in the experiment with SW480 [4], 0.845 ± 0.035.
The matching figures for `C[C@H](N)[C@H](O)c1cccc(O)c1`: 0.955 ± 0.052, 0.997 ± 0.075, 1.06 ± 0.035, 0.918 ± 0.074 and 0.915 ± 0.0071.
The matching figures for `Oc1c(I)cc(I)c2cccnc12`: 0.992 ± 0.11, 0.931 ± 0.035, 0.939 ± 0.016, 0.928 ± 0.026 and 0.984 ± 0.14.
The like results for `CC(COc1ccccc1)NC(C)C(O)c1ccc(O)cc1` (stereo not given) were, in that order, 1.03 ± 0.096, 0.966 ± 0.091, 0.916 ± 0.017, 1.18 ± 0.05 and 1.01 ± 0.076.
`COc1ccc(-c2coc3cc(OC)cc(OC)c3c2=O)cc1`: the cell viability was 1.03 ± 0.086 with DLD1 [1], 1.04 in the experiment on HCT116 and 1.035 ± 0.0071 in the experiment with SW480 [2]. For the same molecule, the “TCF/Wnt firefly luciferase reporter signal” value in the experiment on DLD1 [3] is 0.963 ± 0.11; with SW480 [4] it was 1.04 ± 0.028.
The like results for `O=C1c2ccccc2C(=O)c2c1ccc(O)c2O` were, in that order, 1.01 ± 0.074, 1.05 ± 0.13, 0.983 ± 0.053, 1.09 ± 0.11 and 1.1 ± 0.13.
The matching figures for `Cc1cccc(Nc2cc(Cl)nc(SCC(=O)O)n2)c1C`: 0.964 ± 0.021, 0.999 ± 0.044, 0.9325 ± 0.0064, 1.09 ± 0.014 and 1.085 ± 0.0071.
The matching figures for `C=CCCCCCCCCCCCC(O)CC(O)COC(C)=O` (stereo not given): 0.995 ± 0.0071, 0.9555 ± 0.0064, 1.005 ± 0.0071, 0.866 ± 0.1 and 0.962 ± 0.021.
Consider `CN1CCCN=C1/C=C/c1cccs1`, for which the cell viability is 0.984 ± 0.022 in the experiment on DLD1 [1], 0.903 ± 0.093 in the experiment with HCT116 and 1.05 with SW480 [2]. Moreover, the “TCF/Wnt firefly luciferase reporter signal” value amounted to 1.135 ± 0.0071 in the experiment on DLD1 [3] and 0.994 ± 0.037 in the experiment on SW480 [4].
Consider `O=C(O)[C@]1(O)C[C@@H](O)[C@@H](O)[C@H](O)C1`, for which the cell viability in the experiment on DLD1 [1] stood at 0.982 ± 0.04; in the experiment on HCT116, 1.05 ± 0.16; in the experiment with SW480 [2] it was 0.934 ± 0.033. Moreover, the “TCF/Wnt firefly luciferase reporter signal” value was 1.08 ± 0.16 in the experiment with DLD1 [3] and 0.923 ± 0.17 in the experiment with SW480 [4].
In the case of `CN(C)c1nc(N(C)C)nc(N(C)C)n1`, the cell viability with DLD1 [1] was 0.976 ± 0.076; with HCT116, 0.97 ± 0.057; with SW480 [2], 1.05. Moreover, the “TCF/Wnt firefly luciferase reporter signal” value in the experiment with DLD1 [3] was 1.03 ± 0.035; in the experiment with SW480 [4], 1.01 ± 0.09.
The matching figures for `O=c1oc(CO)c(CO)c2cccc(O)c12` [8-hydroxy-3,4-bis-(hydroxymethyl)-isocumarin]: 0.91 ± 0.03, 0.981 ± 0.098, 0.967 ± 0.038, 1.09 ± 0.092 and 1.05 ± 0.057.
The matching figures for `Nc1nc2c(ncn2[C@@H]2O[C@H](CO)[C@@H](O)[C@H]2O)c(=O)[nH]1` [Guanosin]: 0.915 ± 0.033, 0.934 ± 0.044, 0.903 ± 0.023, 0.927 ± 0.019 and 0.88 ± 0.014.
The matching figures for `O=C(CCc1ccc(O)cc1)c1c(O)cc(O)cc1O`: 0.974 ± 0.093, 0.88 ± 0.047, 0.933 ± 0.0042, 0.75 ± 0.047 and 0.858 ± 0.037.
Turning to `C=CC(C)(O)CCC1C(=C)CC(OC(C)=O)C2C(C)(C)CCCC12C` (stereo not given), the results for the cell viability in the experiment with DLD1 [1], with HCT116 and with SW480 [2] were 0.929 ± 0.03, 0.908 ± 0.041 and 0.971 ± 0.033, respectively. In addition, the “TCF/Wnt firefly luciferase reporter signal” value in the experiment with DLD1 [3] was 0.798 ± 0.013; in the experiment on SW480 [4], 0.87 ± 0.17.
The like results for `CN/C(=N\CCSCc1nc[nH]c1C)NC#N` were, in that order, 1.04 ± 0.021, 1.12 ± 0.042, 1.04 ± 0.021, 1.12 ± 0.18 and 1.06 ± 0.042.
As for `COCCCOc1cc(C[C@@H](C[C@H](N)[C@@H](O)C[C@H](C(=O)NCC(C)(C)C(N)=O)C(C)C)C(C)C)ccc1OC`, the results for the cell viability with DLD1 [1], in the experiment with HCT116 and with SW480 [2] were 0.99 ± 0.029, 0.962 ± 0.068 and 0.974 ± 0.0057, respectively. Moreover, the “TCF/Wnt firefly luciferase reporter signal” value was found to be 0.991 ± 0.07 in the experiment on DLD1 [3] and 1.07 ± 0.021 in the experiment on SW480 [4].
`CC(=O)O[C@H]1C(=O)[C@@]2(C)[C@H]([C@H](OC(=O)c3ccccc3)[C@]3(O)C[C@H](OC(=O)[C@H](O)[C@@H](NC(=O)c4ccccc4)c4ccccc4)C(C)=C1C3(C)C)[C@]1(OC(C)=O)CO[C@@H]1C[C@@H]2O`: the cell viability in the experiment on DLD1 [1] stood at 0.901 ± 0.03; in the experiment on HCT116 it was 0.498 ± 0.016; in the experiment on SW480 [2], 1.11 ± 0.092. The entries for the “TCF/Wnt firefly luciferase reporter signal” value with DLD1 [3] and in the experiment with SW480 [4] were 0.792 ± 0.27 and 0.755 ± 0.23, respectively.
Regarding `O=C(O)[C@@H](O)[C@H](O)[C@H](O)[C@@H](O)C(=O)O`, the cell viability stood at 0.971 ± 0.023 in the experiment with DLD1 [1], 1.03 ± 0.05 in the experiment on HCT116 and 1 ± 0.051 in the experiment on SW480 [2]. Moreover, the “TCF/Wnt firefly luciferase reporter signal” value in the experiment on DLD1 [3] stood at 1.06 ± 0.035; in the experiment with SW480 [4], 1.03 ± 0.028.
For `Oc1cccc(O)c1`, the cell viability with DLD1 [1] worked out at 1.02 ± 0.072; with HCT116 it was 0.985 ± 0.013; in the experiment on SW480 [2] it was 1.01 ± 0.02. The “TCF/Wnt firefly luciferase reporter signal” value in the experiment on DLD1 [3] was 0.873 ± 0.074; in the experiment with SW480 [4], 1.02 ± 0.055.
The matching figures for `O=c1[nH]c(=O)n([C@H]2C[C@H](O)[C@@H](CO)O2)cc1C(F)(F)F`: 1.07 ± 0.042, 1.03 ± 0.05, 1.03 ± 0.014, 0.818 ± 0.16 and 0.886 ± 0.013.
The like results for `C=C1CCC2C(CC2(C)C)C(=C)CC/C1=N/O` (stereo not given) were, in that order, 1.03 ± 0.035, 1.02 ± 0.11, 1 ± 0.023, 1.095 ± 0.0071 and 0.907 ± 0.037.
For the molecule `Cc1coc2c1C(=O)C(=O)c1c-2ccc2c1CCCC2(C)C`, the cell viability came out at 1.03 ± 0.043 in the experiment with DLD1 [1], 0.999 ± 0.016 in the experiment on HCT116 and 1.05 ± 0.028 in the experiment with SW480 [2]. The “TCF/Wnt firefly luciferase reporter signal” value in the experiment with DLD1 [3] came to 0.785 ± 0.064; in the experiment on SW480 [4], 0.994 ± 0.14.
The like results for `CCc1ccc(CCOc2ccc(CC3SC(=O)NC3=O)cc2)nc1` (stereo not given) were, in that order, 0.923 ± 0.048, 0.904 ± 0.07, 0.983 ± 0.096, 1.015 ± 0.0071 and 1.07 ± 0.057.
`O=c1cc(CO)occ1O`: the cell viability in the experiment on DLD1 [1] was determined as 1.02 ± 0.057; in the experiment on HCT116, 1.13 ± 0.099; in the experiment on SW480 [2], 0.932 ± 0.011. In addition, the “TCF/Wnt firefly luciferase reporter signal” value turned out to be 0.952 ± 0.069 with DLD1 [3] and 1.04 ± 0.083 in the experiment on SW480 [4].
The like results for `CSc1ccc2c(c1)N(CCC1CCCCN1C)c1ccccc1S2` (stereo not given) were, in that order, 1.01 ± 0.048, 1.02 ± 0.076, 1.115 ± 0.0071, 0.928 ± 0.039 and 0.895 ± 0.1.
The like results for `COC(=O)C[C@H]1C(C)(C)[C@@H](O)[C@@H]2CC3=C4CC(O)O[C@@H](c5ccoc5)[C@]4(C)CCC3[C@@]1(C)C2=O` (stereo partly drawn) [3,16-DIDEOXYMEXICANOLIDE-3beta-DIOL] were, in that order, 1.1 ± 0.085, 1.04 ± 0.042, 1.035 ± 0.0071, 1.02 ± 0.15 and 0.896 ± 0.076.
The like results for `Cc1ccnc(NS(=O)(=O)c2ccc(N)cc2)n1` were, in that order, 0.968 ± 0.059, 0.974 ± 0.052, 0.953 ± 0.04, 0.924 ± 0.019 and 0.929 ± 0.1.
Regarding `CCCCC1C(=O)N(c2ccccc2)N(c2ccc(O)cc2)C1=O` (stereo not given), the cell viability with DLD1 [1] was 0.923 ± 0.015; with HCT116, 0.873 ± 0.038; in the experiment on SW480 [2], 0.898 ± 0.028. Further, the “TCF/Wnt firefly luciferase reporter signal” value in the experiment with DLD1 [3] came to 1.21 ± 0.057; in the experiment on SW480 [4], 1.02 ± 0.05.
The matching figures for `C[C@]12CCC(=O)C=C1C=C[C@@H]1[C@@H]2CC[C@@]2(C)[C@H]1CC[C@@]21CCC(=O)O1`: 0.884 ± 0.075, 0.899 ± 0.049, 0.969 ± 0.044, 1.1 ± 0.071 and 1.025 ± 0.0071.
